Results taken from publication PMC12136788.
Whole data set: some 5,800 sequences, median “enrichment r” near 0.68, cut for the highest 2% near 11. What follows is part of a selection rich in the highest values, with near analogues and random picks from the rest.

T1: UNK ZnF1-6 (called full-length) (human, UniProt Q9C0B0 30-357)
T1 sequence: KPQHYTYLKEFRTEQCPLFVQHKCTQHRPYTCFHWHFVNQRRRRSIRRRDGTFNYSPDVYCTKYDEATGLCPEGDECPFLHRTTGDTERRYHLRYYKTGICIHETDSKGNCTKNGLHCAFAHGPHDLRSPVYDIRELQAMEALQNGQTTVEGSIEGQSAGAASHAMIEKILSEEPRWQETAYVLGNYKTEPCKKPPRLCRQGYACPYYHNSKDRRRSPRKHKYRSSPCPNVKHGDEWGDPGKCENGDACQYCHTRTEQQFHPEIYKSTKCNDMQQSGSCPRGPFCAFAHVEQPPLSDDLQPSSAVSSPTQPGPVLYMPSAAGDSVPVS

B1: chr11:118750849:118750950:-|3pUTR|ENSG00000110367|msi1|FALSE|unique (ssRNA)
RNA: GGGAGUUCUACAGUCCGACGAUCAUUCUAGAAAGUACUUUGGCCUCGUGCUGUAGAGAGCAGAUUUCUAUGGUACCCUGUGUUAGUAAAGGGGCCCAGAAAUCUGGGAUGUACUGUUUGCUGCCACACUGUCUCAUCUAGUACCAACAGAGGAUUGAGCAUCA
B2: ENSG00000198589:be:win_8001|CDS|ENSG00000198589|bound_else_gene|NA|bound_elsewhere_windowed (ssRNA)
RNA: GGGAGUUCUACAGUCCGACGAUCUGGAGAUAACCCAGGCAGUGAGACUGCUGCUCCUCGGGCCAUUUUGACCGGCCAUGACUAUGAGGUCACAUGUGCUGCGGUGUGUGCGGAGCUAGGCCUGGUGUUGAGUGGUUCACAAGACAACAGAGGAUUGAGCAUCA
B3: chr2:231108229:231108516:-|three_prime_utr|ENSG00000135914|control|control|control (ssRNA)
RNA: GGGAGUUCUACAGUCCGACGAUCAAGAAUAUCUAAUUUUCCUAAUUUGGACAAGAUUAUUCCAUGAGGAAAAUAAUUUUAUAUAGCUACAAAUGAAAACAAUCCAGCACUCUGGUUAAAUUUUAAGGUAUUCGAAUGAAAUAACAACAGAGGAUUGAGCAUCA
B4: chr5:113594843:113594944:+|3pUTR|ENSG00000047188|msi1|FALSE|bound_elsewhere (ssRNA)
RNA: GGGAGUUCUACAGUCCGACGAUCCAACAUAAAAUCUUGAGAACCUUCUACUUUCUCUGGGAAAGCAUUAUAUAGUGGUGCAUUAGUUUAGAAAGUCAGCUAUGAUUUUGCCUAUAGUUCUAGUUAUUAGCUUUGGGGUUUUCUCAACAGAGGAUUGAGCAUCA
B5: chr3:49657245:49657349:+|CDS|ENSG00000164061|unk|total|mutant (ssRNA)
RNA: GGGAGUUCUACAGUCCGACGAUCCAGCCGCCGUGGCAUCAAGAAGCGGCACUCCAUGCCACGCCUGCGGGAUGCCUGUGAGCCCGAGUCUGGGACUGAGCCCUGUGUGGUCAGGAGGAUUGCCGACAGCAGCGUGCAGACAGACAACAGAGGAUUGAGCAUCA
B6: chr1:193014253:193014354:-|3pUTR|ENSG00000116750|unk|total|mutant (ssRNA)
RNA: GGGAGUUCUACAGUCCGACGAUCUUAACCGGUAUAAGGAUUUUUCUUAUUAAUCUAAUAAAAUUCCUUAACCGGAAUUUCCACCGCUUAAGAGUGGUUUAUUUUAUCUGCAUCUUCUUUGGUGAUUGCAAAUCCCUUGUGAUACAACAGAGGAUUGAGCAUCA
B7: chr1:45660322:45660423:-|5pUTR|ENSG00000159592|unk|FALSE|unique (ssRNA)
RNA: GGGAGUUCUACAGUCCGACGAUCUCCCCUUCCCCCCUUCCCCUUUUCCCCUUUCCCCUUUUGGAAACGUGUCAGGAACCAAAUAGUUUAAGAUGAGCAGUUGAGGGGACUGAGAGAGUGAUCGACACAGAACCUGGCUUCUUCCAACAGAGGAUUGAGCAUCA
B8: ENSG00000070961:be:win_3901|3pUTR|ENSG00000070961|bound_else_gene|NA|bound_elsewhere_windowed (ssRNA)
RNA: GGGAGUUCUACAGUCCGACGAUCAAGUGACCUGUGGAUCAUCAGUAGUACCCAAGCAUGGUCCUGAACAGUGUAUUAGCAGAGCUUUAGUUUAUCUCAGUCCUGGAUGGGAGAGAGAGGGAGGAGUAAAACUGGGCAAGACAACAACAGAGGAUUGAGCAUCA
B9: chr11:95167508:95167609:-|3pUTR|ENSG00000149212|unk|FALSE|unique (ssRNA)
RNA: GGGAGUUCUACAGUCCGACGAUCAAUAAUGGAGACUGAAUGAGGCGGUUUGUAUUAAAUUAUAUGCCAUGAAGUGUUCAUUUUAGCUUUAACCUAAUUAUGACUGUACCACCAUGAAGUACAGAAUGAAAAAUUAUAUAUAUGCAACAGAGGAUUGAGCAUCA
B10: chr8:30843048:30843149:-|CDS|ENSG00000133863|unk|FALSE|unique (ssRNA)
RNA: GGGAGUUCUACAGUCCGACGAUCGGAUACUAUAAUUGCUUCCAGAAAGUCAGAUCAUCCAAUAAACGAAGCAACAAUUAGCAUAGAAAAUUCUAAAUUUAACAGUAAUUUGCUUGCACACCCAGAUAUUUGUUGUAUUAGUGACAACAGAGGAUUGAGCAUCA
B11: ENSG00000136451:be:win_3801|3pUTR|ENSG00000136451|bound_else_gene|NA|bound_elsewhere_windowed (ssRNA)
RNA: GGGAGUUCUACAGUCCGACGAUCACCCCUAAGCUAGAAUGUGGUUGUCAGAACCCUGAAAGUAUUAGUUCUAAAAAAAAAAAGAUAUAUACUAGAAGUAAUUGUUUUAUCAAUUCAUUGUAUAAUAAACAGGAGUGAGACUUCCAACAGAGGAUUGAGCAUCA
B12: chr8:80500255:80500365:+|CDS|ENSG00000205189|unk|FALSE|unique (ssRNA)
RNA: GGGAGUUCUACAGUCCGACGAUCGAAAAACCAAACUACAAAAAGAUUUAUUUAUAAUAUUCCACCUAAUAAUGAAACGAAUUUAGAAGAUUGCUCAGUAAUGCAGCCACCUGUUGCCUAUCCAGAAGAAAAUACACUACUCAUCAACAGAGGAUUGAGCAUCA
B13: chr2:42328916:42329027:+|CDS|ENSG00000143924|unk|total|mutant (ssRNA)
RNA: GGGAGUUCUACAGUCCGACGAUCAGAAGGAUCUGAUGGGACAGAUAUCAAUGCACUGGUGCGAUCCCACAACCGAAAGGUGACCGCUGUUGCCGAUGACUUUUGUAAAGUCCAUCUGUUUCAGUAUCCCUGCUCCAAAGCAAACAACAGAGGAUUGAGCAUCA
B14: chr6:52279506:52279615:-|CDS|ENSG00000112118|unk|total|mutant (ssRNA)
RNA: GGGAGUUCUACAGUCCGACGAUCUGAGUGUGGCAUUUUUAAGACAGGACGGAGAUCACUCUGUCCCUCUGUGUGCCUUUUUCCCGGAUGAGGAGAACAAUCCCCUUGAGACAGAAUAUGGCCUUUCUGUCUACAAGGAUCACCCAACAGAGGAUUGAGCAUCA

Molecular target: T1, UNK ZnF1-6 (called full-length)
Test: nsRBNS (natural sequence RNA bind-n-seq); RBNS binding buffer (assumed for nsRBNS): 25 mM Tris pH 7.5, 150 mM KCl, 3 mM MgCl2, 0.01% Triton X-100, 500 ug/ml BSA, 20 U/ml SUPERase-In, 4 C; UNK is unkempt and MSI1 is Musashi-1; names of the RNAs are library labels; protein concentration not given here; high values mean tight binding

Row | Binder | binding signal [enrichment R]
1 | B1 | 0.975
2 | B2 | 0.695
3 | B3 | 1.88
4 | B4 | 5.33
5 | B5 | 0.785
6 | B6 | 0.372
7 | B7 | 0.765
8 | B8 | 1.72
9 | B9 | 8.52
10 | B10 | 14.2
11 | B11 | 2.41
12 | B12 | 9.28
13 | B13 | 0.381
14 | B14 | 0.393
